The record followed here is PubChem BioAssay (NCI).

Some test systems named below: SR leukemia; RPMI-8226 leukemia; OVCAR-8 ovarian; OVCAR-5 ovarian; OVCAR-4 ovarian; SK-OV-3 ovarian; IGROV1 ovarian; OVCAR-3 ovarian; HS 578T breast; NCI/ADR-RES ovarian; T-47D breast; BT-549 breast; MDA-MB-435 melanoma; SW-620 colon; MCF7 breast; HCT-116 colon; HCC-2998 colon; KM12 colon.
Common to all, as to experiment: NCI-60 one-dose screen, 48 h (100 = growth as untreated, 0 = no growth, -100 = all killed)
Holding throughout (settings): 10 µM unless noted

About 83,000 compounds went through this panel and 20% of them were active in at least one assay; those are over-represented in the sample as a whole.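 For each line, cells grew in 96-well plates with the test compound present at a single concentration for 48 hours.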 Values without a mark were called inactive. The source made the active and inactive calls. How the source made its calls: active means growth percent below 10; inactive means the rest.

`CC1(C)CC[C@]2(C(=O)O)CC[C@]3(C)C(=CC[C@@H]4[C@@]5(C)C/C(=C/O)C(=O)C(C)(C)[C@@H]5CC[C@]43C)[C@@H]2C1`: the growth was 36.3% in the experiment with SR leukemia; 13.2% in the experiment with RPMI-8226 leukemia; 29.3% in the experiment with OVCAR-8 ovarian; 81.4% in the experiment with OVCAR-5 ovarian; 63% in the experiment with OVCAR-4 ovarian; 89.8% with SK-OV-3 ovarian. For the same compound, the growth is 31.4% with IGROV1 ovarian; 21% with OVCAR-3 ovarian; 74.1% with HS 578T breast; 38.8% with NCI/ADR-RES ovarian; 61.9% in the experiment with T-47D breast; 88.6% in the experiment with BT-549 breast. For the same compound, the growth is 69.7% in the experiment on MDA-MB-435 melanoma; 12% in the experiment with SW-620 colon; 29.5% in the experiment on MCF7 breast; 12.7% in the experiment with HCT-116 colon; 50.5% with HCC-2998 colon; 15.7% with KM12 colon.
For the compound `O=C(CCCCCCN1CC(=O)N2[C@H](c3cc(Br)cs3)c3[nH]c4ccccc4c3C[C@H]2C1=O)NO`, the growth in the experiment with SR leukemia is 17.2%; in the experiment on RPMI-8226 leukemia it was 11.8%; with OVCAR-8 ovarian, 28%; in the experiment with OVCAR-5 ovarian it was 38%; with OVCAR-4 ovarian, 63%; in the experiment with SK-OV-3 ovarian it was 61.9%. The growth was 40.7% in the experiment with IGROV1 ovarian; 38.4% with OVCAR-3 ovarian; 44.8% in the experiment on HS 578T breast; 78.9% in the experiment on NCI/ADR-RES ovarian; 17.3% in the experiment with T-47D breast; 68.1% in the experiment with BT-549 breast. The growth with MDA-MB-435 melanoma is 22.6%; in the experiment with SW-620 colon, 8.76% (active); with MCF7 breast, 33.2%; in the experiment with HCT-116 colon, 13%; in the experiment on HCC-2998 colon, 75.1%; in the experiment with KM12 colon, 47.2%.
On to `Oc1ccc(CN2CCC(N3CCCCC3)CC2)c2cccnc12`, for which the growth in the experiment with SR leukemia is 19.7%; in the experiment on RPMI-8226 leukemia it was 19.4%; in the experiment on OVCAR-8 ovarian it was 25%; with OVCAR-5 ovarian, 47.2%; in the experiment on OVCAR-4 ovarian, 22.7%; in the experiment on SK-OV-3 ovarian, 16%. Besides, the growth was 25.4% in the experiment on IGROV1 ovarian; 28.8% in the experiment with OVCAR-3 ovarian; 27.6% in the experiment with HS 578T breast; 30.8% with NCI/ADR-RES ovarian; 15% in the experiment on T-47D breast; 38.9% with BT-549 breast. Moreover, the growth with MDA-MB-435 melanoma was 18.7%; in the experiment on SW-620 colon, 30.2%; in the experiment with MCF7 breast it was 11.8%; with HCT-116 colon it was 18.9%; in the experiment with HCC-2998 colon, 32.2%; in the experiment on KM12 colon it was 30.8%.
`Oc1c(Cl)cc(Cl)c2ccc(Cn3cc(-c4cc(C(F)(F)F)cc(C(F)(F)F)c4)nn3)nc12`: the growth in the experiment with SR leukemia was -14% (active); in the experiment on RPMI-8226 leukemia, 3.44% (active); with OVCAR-8 ovarian, 53.6%; in the experiment with OVCAR-5 ovarian, 95.6%; in the experiment with OVCAR-4 ovarian it was 48.6%; in the experiment on SK-OV-3 ovarian, 115%. The growth in the experiment on IGROV1 ovarian was 82.3%; in the experiment with OVCAR-3 ovarian, -4.28% (active); with HS 578T breast it was 94.9%; in the experiment with NCI/ADR-RES ovarian, 97.8%; in the experiment on T-47D breast, 33.7%; in the experiment on BT-549 breast, 66%. Also, the growth was 43.5% in the experiment on MDA-MB-435 melanoma; 4.61% (active) in the experiment on SW-620 colon; 21.2% in the experiment on MCF7 breast; 1.78% (active) in the experiment on HCT-116 colon; 101% in the experiment with HCC-2998 colon; 102% in the experiment with KM12 colon.
As for `Oc1ccc(CCn2c(O)c(/C=C3\CN=c4ccccc4=N3)sc2=S)cc1`, the growth is 20.9% in the experiment on SR leukemia; 33.8% in the experiment with RPMI-8226 leukemia; 86.8% with OVCAR-8 ovarian; 95.6% in the experiment on OVCAR-5 ovarian; 80.5% in the experiment on OVCAR-4 ovarian; 79.5% with SK-OV-3 ovarian. The growth in the experiment with IGROV1 ovarian is 39.9%; in the experiment with OVCAR-3 ovarian it was 44.7%; with HS 578T breast it was 68.5%; with NCI/ADR-RES ovarian it was 65.7%; in the experiment with T-47D breast, 39.8%; in the experiment with BT-549 breast, 43.8%. In addition, the growth in the experiment with MDA-MB-435 melanoma is 70.6%; in the experiment with SW-620 colon it was 67.4%; with MCF7 breast, 16.7%; in the experiment on HCT-116 colon it was 55.8%; with HCC-2998 colon it was 87.1%; with KM12 colon, 5.46% (active).
Take `CNC(=O)c1cc(Oc2ccc3c(c2)sc2nc(-c4cc(OC)c(OC)c(OC)c4)cn23)ccn1`: the growth in the experiment on SR leukemia was 35.5%; with RPMI-8226 leukemia it was 21%; in the experiment with OVCAR-8 ovarian, 49.1%; in the experiment on OVCAR-5 ovarian, 104%; in the experiment on OVCAR-4 ovarian it was 46.2%; with SK-OV-3 ovarian it was 77.7%. Further, the growth in the experiment with IGROV1 ovarian was 72.7%; with OVCAR-3 ovarian it was 71.9%; in the experiment with HS 578T breast it was 70.2%; with NCI/ADR-RES ovarian it was 63.5%; in the experiment with T-47D breast, -4.73% (active); in the experiment with BT-549 breast, 24%. Moreover, the growth in the experiment with MDA-MB-435 melanoma was 51.7%; with SW-620 colon it was 77.4%; in the experiment with MCF7 breast, 32.1%; in the experiment on HCT-116 colon, 55.2%; with HCC-2998 colon, 74.6%; in the experiment with KM12 colon, 66.3%.
With `N#Cc1c(-c2ccc(Cl)cc2)nc(NN=Cc2cccc(O)c2)nc1N1CCOCC1`, the growth in the experiment on SR leukemia was 4.7% (active); in the experiment on RPMI-8226 leukemia, 37.4%; in the experiment on OVCAR-8 ovarian, 65.4%; in the experiment on OVCAR-5 ovarian, 97.4%; in the experiment with OVCAR-4 ovarian, 72.4%; with SK-OV-3 ovarian, 98%. Moreover, the growth in the experiment with IGROV1 ovarian is 64.9%; in the experiment on OVCAR-3 ovarian, 77.7%; with HS 578T breast it was 89.4%; with NCI/ADR-RES ovarian, 64.9%; in the experiment on T-47D breast, 64.6%; in the experiment with BT-549 breast, 73.1%. The growth in the experiment on MDA-MB-435 melanoma is 87%; in the experiment with SW-620 colon, 64.8%; in the experiment with MCF7 breast it was 60.1%; with HCT-116 colon, 57.9%; in the experiment on HCC-2998 colon, 103%; with KM12 colon, 81%.
For the compound `c1ccc(C2=NN[C@H](c3cn(-c4ccccc4)nc3-c3ccccc3)C2)cc1`, the growth is 90.9% with SR leukemia; 86.7% with RPMI-8226 leukemia; 35.6% in the experiment on OVCAR-8 ovarian; 83.6% in the experiment on OVCAR-5 ovarian; 14.8% in the experiment with OVCAR-4 ovarian; -1.38% (active) in the experiment with SK-OV-3 ovarian. Besides, the growth with IGROV1 ovarian was 62.1%; with OVCAR-3 ovarian, 2.11% (active); with HS 578T breast, -7.83% (active); in the experiment with NCI/ADR-RES ovarian it was 48.9%; in the experiment with T-47D breast, 43.5%; with BT-549 breast, 48.7%. The growth in the experiment on MDA-MB-435 melanoma is 67%; with SW-620 colon, 55.7%; in the experiment on MCF7 breast, 74.4%; with HCT-116 colon, 22.8%; in the experiment with HCC-2998 colon it was 64.6%; with KM12 colon it was 62.8%.
